Experimental data from PMC10812921, “Transcriptional Coactivator BOB1 (OBF1, OCA-B) Modulates the Specificity of DNA Recognition by the POU-Domain Factors OCT1 and OCT2 in a Monomeric Configuration”.

Columns and labels:
[1] = target: POU1 (OCT1 POU domain) (human, UniProt P14859 260-458); assay: EMSA-SELEX-seq; no BOB1; 20 mM Tris-HCl pH 7.6, 140 mM NaCl, 10% glycerol, 0.5 mM EDTA, 0.05% Triton X-100, 0.1 mg/mL BSA, 0.1 mg/mL poly(dI-dC), 5 mM DTT, room temperature, 20 min; high values mean tight binding; settings: protein: recombinant; dsDNA, one strand shown
POU1 (OCT1 POU domain), sequence (P14859 260-458): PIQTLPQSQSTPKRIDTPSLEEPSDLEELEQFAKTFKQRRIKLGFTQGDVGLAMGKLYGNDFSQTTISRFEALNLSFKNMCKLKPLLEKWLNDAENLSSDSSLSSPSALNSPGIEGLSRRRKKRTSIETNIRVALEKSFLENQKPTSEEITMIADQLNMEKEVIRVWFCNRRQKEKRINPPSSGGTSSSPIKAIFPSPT
Procedure, shortened: (§1)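 Binding preference is the percentage of sequenced 8-mers matching a motif pattern. Tagged POU-domain proteins expressed in E. coli BL21 were purified under denaturing conditions and renatured. For binding, 30 ng protein met 300 ng of a PCR-amplified double-stranded random 35-nt library, with or without 28 ng coactivator protein, in 20 μL Tris–HCl pH 7.6 binding buffer for 20 min at RT. Complex bands were cut from native 6% PAGE, eluted and PCR-amplified over four rounds, then Illumina-sequenced.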

[2] = target: T1, POU2 (OCT2 POU domain) (human, UniProt P09086 175-386); assay: as above; settings: protein: recombinant; dsDNA, one strand shown
T1 sequence: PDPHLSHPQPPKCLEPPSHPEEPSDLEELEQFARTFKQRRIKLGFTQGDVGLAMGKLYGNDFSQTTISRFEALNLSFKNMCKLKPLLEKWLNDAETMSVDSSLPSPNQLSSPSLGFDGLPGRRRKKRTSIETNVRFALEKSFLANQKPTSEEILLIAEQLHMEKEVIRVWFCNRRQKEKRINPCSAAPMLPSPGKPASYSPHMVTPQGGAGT
Procedure, shortened: as §1

[3] = target: POU1 (OCT1 POU domain);BOB1 (OBF1, OCA-B) (human;human, UniProt P14859;Q16633 260-458;1-256, |); assay: EMSA-SELEX-seq; with BOB1 (ternary complex band); 20 mM Tris-HCl pH 7.6, 140 mM NaCl, 10% glycerol, 0.5 mM EDTA, 0.05% Triton X-100, 0.1 mg/mL BSA, 0.1 mg/mL poly(dI-dC), 5 mM DTT, room temperature, 20 min; high values mean tight binding; settings: protein: recombinant;recombinant; copies: 1;1; dsDNA, one strand shown
Procedure, shortened: as §1

[4] = target: T2, POU2 (OCT2 POU domain);BOB1 (OBF1, OCA-B) (human;human, UniProt P09086;Q16633 175-386;1-256, |); assay: as above; settings: protein: recombinant;recombinant; copies: 1;1; dsDNA, one strand shown
T2 sequence 1: T1 sequence
T2 sequence 2: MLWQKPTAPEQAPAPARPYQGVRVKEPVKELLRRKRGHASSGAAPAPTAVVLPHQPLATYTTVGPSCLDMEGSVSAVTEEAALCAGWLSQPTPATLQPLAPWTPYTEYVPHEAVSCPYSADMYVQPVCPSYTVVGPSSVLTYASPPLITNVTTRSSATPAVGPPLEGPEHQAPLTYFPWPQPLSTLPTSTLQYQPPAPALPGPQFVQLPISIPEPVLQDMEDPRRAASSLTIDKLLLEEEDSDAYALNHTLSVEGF
Procedure, shortened: as §1

Row | Sequence | binding signal [1] | binding signal [2] | binding signal [3] | binding signal [4]
1 | ACGCTAAC | 0.0118 % of ANNNNAAN 8-mers | 0.0121 % of ANNNNAAN 8-mers | 0.0133 % of ANNNNAAN 8-mers | 0.0157 % of ANNNNAAN 8-mers
2 | ACGACAAT | 0.029 % of ANNNNAAN 8-mers | 0.0299 % of ANNNNAAN 8-mers | 0.025 % of ANNNNAAN 8-mers | 0.0297 % of ANNNNAAN 8-mers
3 | ATGACAAT | 0.0576 % of ANNNNAAN 8-mers | 0.0737 % of ANNNNAAN 8-mers | 0.0453 % of ANNNNAAN 8-mers | 0.0471 % of ANNNNAAN 8-mers
4 | AAAGTAAT | 0.103 % of ANNNNAAN 8-mers | 0.14 % of ANNNNAAN 8-mers | 0.11 % of ANNNNAAN 8-mers | 0.0941 % of ANNNNAAN 8-mers
5 | ATCTAAAG | 0.0412 % of ANNNNAAN 8-mers | 0.0397 % of ANNNNAAN 8-mers | 0.0503 % of ANNNNAAN 8-mers | 0.0479 % of ANNNNAAN 8-mers
6 | ATATCAAG | 0.0641 % of ANNNNAAN 8-mers | 0.0552 % of ANNNNAAN 8-mers | 0.0453 % of ANNNNAAN 8-mers | 0.0479 % of ANNNNAAN 8-mers
7 | ACGTTAAT | 0.112 % of ANNNNAAN 8-mers | 0.163 % of ANNNNAAN 8-mers | 0.073 % of ANNNNAAN 8-mers | 0.102 % of ANNNNAAN 8-mers
8 | AACCTAAA | 0.0206 % of ANNNNAAN 8-mers | 0.0391 % of ANNNNAAN 8-mers | 0.0242 % of ANNNNAAN 8-mers | 0.0264 % of ANNNNAAN 8-mers
9 | ATAGTAAG | 0.0633 % of ANNNNAAN 8-mers | 0.0806 % of ANNNNAAN 8-mers | 0.0656 % of ANNNNAAN 8-mers | 0.0619 % of ANNNNAAN 8-mers
10 | AACCAAAA | 0.0522 % of ANNNNAAN 8-mers | 0.0449 % of ANNNNAAN 8-mers | 0.0753 % of ANNNNAAN 8-mers | 0.0388 % of ANNNNAAN 8-mers
11 | ACCATAAT | 0.082 % of ANNNNAAN 8-mers | 0.0967 % of ANNNNAAN 8-mers | 0.0367 % of ANNNNAAN 8-mers | 0.0495 % of ANNNNAAN 8-mers
12 | AGACTAAG | 0.0278 % of ANNNNAAN 8-mers | 0.0328 % of ANNNNAAN 8-mers | 0.03 % of ANNNNAAN 8-mers | 0.0314 % of ANNNNAAN 8-mers
13 | AGGAGAAA | 0.0572 % of ANNNNAAN 8-mers | 0.0541 % of ANNNNAAN 8-mers | 0.0539 % of ANNNNAAN 8-mers | 0.0471 % of ANNNNAAN 8-mers
14 | AATGTAAT | 0.169 % of ANNNNAAN 8-mers | 0.181 % of ANNNNAAN 8-mers | 0.109 % of ANNNNAAN 8-mers | 0.137 % of ANNNNAAN 8-mers
15 | ACAAAAAA | 0.0656 % of ANNNNAAN 8-mers | 0.0621 % of ANNNNAAN 8-mers | 0.0808 % of ANNNNAAN 8-mers | 0.0528 % of ANNNNAAN 8-mers
16 | AGACTAAA | 0.0374 % of ANNNNAAN 8-mers | 0.0443 % of ANNNNAAN 8-mers | 0.0297 % of ANNNNAAN 8-mers | 0.0289 % of ANNNNAAN 8-mers
17 | AGGAAAAG | 0.1 % of ANNNNAAN 8-mers | 0.08 % of ANNNNAAN 8-mers | 0.133 % of ANNNNAAN 8-mers | 0.0702 % of ANNNNAAN 8-mers
18 | AAGTCAAA | 0.141 % of ANNNNAAN 8-mers | 0.113 % of ANNNNAAN 8-mers | 0.258 % of ANNNNAAN 8-mers | 0.165 % of ANNNNAAN 8-mers
19 | ATAGAAAG | 0.0461 % of ANNNNAAN 8-mers | 0.0598 % of ANNNNAAN 8-mers | 0.0546 % of ANNNNAAN 8-mers | 0.0487 % of ANNNNAAN 8-mers
20 | ATAGCAAG | 0.032 % of ANNNNAAN 8-mers | 0.0363 % of ANNNNAAN 8-mers | 0.0394 % of ANNNNAAN 8-mers | 0.0454 % of ANNNNAAN 8-mers
21 | AGTAAAAA | 0.0911 % of ANNNNAAN 8-mers | 0.0679 % of ANNNNAAN 8-mers | 0.103 % of ANNNNAAN 8-mers | 0.0578 % of ANNNNAAN 8-mers
22 | ATCAAAAT | 0.095 % of ANNNNAAN 8-mers | 0.0932 % of ANNNNAAN 8-mers | 0.106 % of ANNNNAAN 8-mers | 0.0743 % of ANNNNAAN 8-mers
23 | ACAACAAG | 0.0248 % of ANNNNAAN 8-mers | 0.0167 % of ANNNNAAN 8-mers | 0.0187 % of ANNNNAAN 8-mers | 0.014 % of ANNNNAAN 8-mers
24 | ACCTGAAA | 0.0183 % of ANNNNAAN 8-mers | 0.0247 % of ANNNNAAN 8-mers | 0.0215 % of ANNNNAAN 8-mers | 0.019 % of ANNNNAAN 8-mers
25 | ACGATAAC | 0.0252 % of ANNNNAAN 8-mers | 0.0293 % of ANNNNAAN 8-mers | 0.0191 % of ANNNNAAN 8-mers | 0.0264 % of ANNNNAAN 8-mers
26 | ATAACAAT | 0.0622 % of ANNNNAAN 8-mers | 0.088 % of ANNNNAAN 8-mers | 0.0496 % of ANNNNAAN 8-mers | 0.0735 % of ANNNNAAN 8-mers
27 | AAGTCAAG | 0.0332 % of ANNNNAAN 8-mers | 0.0403 % of ANNNNAAN 8-mers | 0.0367 % of ANNNNAAN 8-mers | 0.033 % of ANNNNAAN 8-mers
28 | AGGTAAAG | 0.0801 % of ANNNNAAN 8-mers | 0.0708 % of ANNNNAAN 8-mers | 0.116 % of ANNNNAAN 8-mers | 0.071 % of ANNNNAAN 8-mers
29 | ATTCGAAA | 0.0725 % of ANNNNAAN 8-mers | 0.0783 % of ANNNNAAN 8-mers | 0.0605 % of ANNNNAAN 8-mers | 0.0578 % of ANNNNAAN 8-mers
30 | AGAGCAAC | 0.0133 % of ANNNNAAN 8-mers | 0.0115 % of ANNNNAAN 8-mers | 0.0137 % of ANNNNAAN 8-mers | 0.0206 % of ANNNNAAN 8-mers
